Consider 35 compounds from PubChem BioAssay (NCATS).

Where “and” joins values, the source holds several entries; their conditions need not be identical. Identical values can stand only once. Inconclusive results are not listed. Unmarked numbers belong to inactive results. Calls of active or inactive are those of the source. Calls come from the whole dose curve; as a rule, active = well fitted cell-killing curve with a large enough effect; inconclusive = small, poorly fitted or top-dose-only effect; inactive = flat fitted curve, though single readings scatter.
% is set by controls: 0 for no effect and ±100 for the full control effect; potency is the fitted concentration of half-maximal effect.

The test in a line: Cellular viability qHTS for adrenocortical cancer (ACC) cell line SW-13 (AID 1963989).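 For activity (max response): cells grown in serum-free medium with ITS supplement.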 Note: nearly all actives have a fitted effect of over 65% in size. The settings on record: SW-13 ACC cells viability, CellTiter-Glo, 48 h; activity (max response): hits give low values. An outline of the steps: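 Compound titrations (up to 46 uM final, in DMSO) were applied to SW-13 cells for 48 h at 37C/5% CO2. Reading used CellTiter-Glo after 20 min at room temperature; fitted curves yielded IC50 and efficacy.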
(In general: In qHTS, concentration-response curves come from the screen itself.)
Regarding `CC(C)NCC(O)c1ccc2ccccc2c1` (stereo not given), the activity (max response) is 8.99%.
On the same count and under the same terms, to `c1ccc2c(c1)CCCC2C1=NCCN1` (stereo not given) belongs 5.7%; to `CC(O)Cn1cnc2c1c(=O)n(C)c(=O)n2C` (stereo not given), -7.87%.
In the case of `COC1=C2C[C@H](C)C[C@H](OC)[C@H](O)[C@@H](C)/C=C(/C)[C@H](OC(N)=O)[C@@H](OC)/C=C\C=C(\C)C(=O)NC(=CC1=O)C2=O`, the activity (max response) is -3.63%.
Take `CC(=O)O/N=C1/C(c2c(O)[nH]c3cc(Br)ccc23)=Nc2ccccc21`: the Potency is 25.1 µM (active).
As to `CCN(CC)CCOCCOC(=O)C1(c2ccccc2)CCCC1`, the activity (max response) is -3.2%.
With `Oc1c(Cl)cc(Cl)cc1Sc1cc(Cl)cc(Cl)c1O`, the Potency was 20.6 µM (active).
Regarding `N/C(=N\N=C\c1ccc(Cl)cc1)N/N=C/c1ccc(Cl)cc1`, the activity (max response) was -4.76%.
In the case of `C[C@H]1CC2[C@@H]3CCC4=CC(=O)C=C[C@]4(C)[C@@]3(F)[C@@H](O)C[C@]2(C)[C@@]1(O)C(=O)CO` (stereo not given in full), the activity (max response) is -7.86%.
`C=CCN1C[C@H](C(=O)N(CCCN(C)C)C(=O)NCC)C[C@@H]2c3cccc4[nH]cc(c34)C[C@H]21`: the activity (max response) is 3.88%.
As to `CC(=O)SCC(CC(=O)c1ccc(C)cc1)C(=O)O` (stereo not given), the activity (max response) was 11.5%.
With `Cc1c(N)c(=O)n(-c2ccccc2)n1C`, the activity (max response) is -4.39%.
Still for that read-out and setting: to `O=C(Nc1ccccc1)Nc1ccc(-c2ccc(C(=O)[C@@H]3CCC[C@H]3C(=O)O)cc2)cc1` belongs -19.9%; to `COCCNc1cc(NC(=O)N2CCCc3cc(CN4CCN(C)CC4=O)c(C=O)nc32)ncc1C#N`, -2.64%.
For `Nc1cc(C(F)(F)F)c(-c2nc(N3CCOCC3)nc(N3CCOCC3)n2)cn1`, the Potency is 11.2 µM (active).
As for `C#CC1(O)CC[C@H]2[C@@H]3CCC4=CCCC[C@@H]4[C@H]3CC[C@@]21C` (stereo not given in full), the activity (max response) is 6.47%.
For the compound `COc1cc(/C=C/C(=O)O[C@H]2CC[C@]34C[C@]35CC[C@]3(C)[C@@H]([C@H](C)CCC=C(C)C)CC[C@@]3(C)[C@@H]5CC[C@H]4C2(C)C)ccc1O`, the Potency is 14.6 µM (active).
With `CC(C)CCOC(=O)c1ccc(N(C)C)cc1`, the activity (max response) was 5.28%.
Still for that read-out and setting: the same measure for `Cc1[nH]cnc1CN1CCc2c(c3ccccc3n2C)C1=O`: 6.95%.
Consider `CCOc1ccc(-n2c([C@@H](C)N(Cc3cccnc3)C(=O)Cc3ccc(F)c(C(F)(F)F)c3)nc3ncccc3c2=O)cc1`, for which the activity (max response) was -7.78%.
The same measure, in the same setting: to `CC(=O)Oc1cccc2c1C(=O)c1c(OC(C)=O)cc(C(=O)O)cc1C2=O` belongs -7.7%.
Take `O[C@@H](c1cc(C(F)(F)F)nc2c(C(F)(F)F)cccc12)[C@H]1CCCCN1`: the Potency is 16.4 µM (active).
Consider `Cc1cccc(-c2[nH]ncc2-c2ccc(F)c(-c3cnn(CCO)c3)c2)n1`, for which the activity (max response) is -6.75%.
Still for that read-out and setting: to `CO[C@H]1C=CO[C@@]2(C)Oc3c(C)c(O)c4c(O)c(c(/C=N/N5CCN(C)CC5)c(O)c4c3C2=O)NC(=O)/C(C)=C\C=C[C@H](C)[C@H](O)[C@@H](C)[C@@H](O)[C@@H](C)[C@H](OC(C)=O)[C@@H]1C` belongs -17.1%; to `COC(=O)c1c(Cl)c(Cl)c(C(=O)OC)c(Cl)c1Cl`, 12.2%.
On the same count and under the same terms, to `CNC(=O)c1c(C)oc2cc(Oc3ncnc4cc(OC)c(OC)cc34)ccc12` belongs 9.66%.
On to `CN1CC[C@H](c2c(O)cc(O)c3c(=O)cc(-c4ccccc4Cl)oc23)[C@H](O)C1`, for which the Potency is 0.184 µM (active).
For `CC(=O)Oc1ccc(C(c2ccc(OC(C)=O)cc2)c2ccccn2)cc1`, the activity (max response) was -17.9%.
Still for that read-out and setting: the same measure for `Cc1cc(C)c(/C=C2\C(=O)Nc3ccccc32)[nH]1`: 5.7% and 12.2%; for `CC(C)NC(=O)N1CC[C@H](N=C2Nc3cc(F)ccc3N(CC(F)F)c3ccc(Cl)cc32)C1`: -16%.
Still for that read-out and setting: the same measure for `C[C@H](CS)C(=O)N1CCC[C@H]1C(=O)O`: -1.14%; for `COc1cc(O)c(C(=O)c2ccccc2)cc1S(=O)(=O)O`: 9.22%.
Same read-out and setting: to `N=C1S/C(=C\c2ccc(-c3ccc4c(c3)C(=O)NC4=O)o2)C(=O)N1c1ccc(Br)cc1` belongs 2.9%; to `C[C@@H]1C[C@H]2[C@@H]3CCC4=CC(=O)C=C[C@]4(C)[C@@]3(F)[C@@H](O)C[C@]2(C)[C@H]1C(=O)CO`, 1.09%; to `C[C@]1(C(=O)N(CCCC(=O)O)Cc2cccc(Cl)c2)CCN1C(=O)c1csc2ccccc12`, -17.4%.
